# Screens deposited in PubChem BioAssay by National Center for Advancing Translational Sciences (NCATS).
# KDM5B inhibitor = inhibitors of human KDM5B histone demethylase; Q9UGL1; KDM5B demethylase, FDH-coupled NADH fluorescence (FDH is formaldehyde dehydrogenase); Potency, µM (titrated, usually from 57.7 µM), hits mostly inhibitors; 2.6% of 220,000 active; active = well fitted inhibition curve with a large enough effect; also: nearly all actives have a fitted effect of over 70% in size
#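 Measured: NADH fluorescence change, 30 min, RT. System: KDM5BΔAP 200 nM final, H3K4me3 peptide, α-KG, Fe(II), ascorbate, NAD⁺ plus FDH, pH 7.5 HEPES. Compounds: titrated, 10 min pre-incubation with enzyme.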
# Numbers stand for hits; 0 = inactive. Many of the other results were omitted from the sample, so hits are more common in it than they were.
SMILES,KDM5B inhibitor
CC(C)C(=O)N1Cc2ccccc2CC2(CCCN2Cc2ccncc2)C1 (centres undefined),56µM
COc1ccc(-c2noc([C@@H]3C[C@@H](O)CN3Cc3cc4ccccc4o3)n2)cc1,32µM
CN(C)c1cccc(C(=O)NC2CCN(c3cc(-c4ccc(F)cc4)[nH]n3)CC2)c1,0
Cc1c(C(=O)N2CCCCCC2)c(S(=O)(=O)N2CCc3ccccc32)c(C)n1C,0
C=C(Cl)COc1ccccc1C(N)=O,0
O=C(Nc1cccc(N2CCCC2=O)c1)C1CCN(S(=O)(=O)c2cc(Cl)ccc2Cl)CC1,0
N#CC1CCN(C(=O)C2CN(c3ccccc3)C(=O)N2)CC1 (centres undefined),0
Cc1cccc(NC(=O)c2cc3cc(C)ccc3n2C)c1,0
COc1cccc(C(NC(=O)c2cc(C(C)=O)c[nH]2)c2nccn2C)c1 (centres undefined),0
Cc1occc1-c1nnc(SC(C)C(=O)NCc2cccs2)o1 (centres undefined),0
CCN(C(=O)C(C)S(=O)(=O)Cc1cccc(Cl)c1)c1ccccc1 (centres undefined),0
O=C(NCc1ccc(F)cc1)N1CCC(c2noc(-c3ccccn3)n2)C1 (centres undefined),0
COc1cccc(Nc2ncc3c(n2)C(C)(C(=O)N2CCN(c4ccccn4)CC2)CC3)c1 (centres undefined),0
Cc1sc2nc(SCc3ccc(F)cc3Cl)n(CCCN3CCOCC3)c(=O)c2c1C,0
O=C(NC1CCN(c2cc(-c3ccccc3)[nH]n2)C1)c1ccccc1F (centres undefined),0
O=c1[nH]c(SCc2ccc(F)cc2)nc2c1cnn2CCO,0
CN1Cc2cccn2CC1CNC(=O)Cc1ccccc1 (centres undefined),18µM
CC(C)CNC(=O)c1cc(C2CC2)nc2c1c(C1CCCN1)nn2-c1ccccc1 (centres undefined),0
FC(F)(F)c1ccc2c(c1)nc1n2[C@@H](CNCc2c[nH]c3ccccc23)COC1,0
COc1cc(F)cc(-c2ncc3c(n2)OCCN(C)C3=O)c1,35µM
Cc1cccc(C)c1-c1nc(C(=O)NC2CC2)n2ccccc12,100µM
O=C(NC(NC(=O)c1ccccc1)C(Cl)Cl)c1ccccc1,0
O=C(NC1CCN(c2cc(-c3ccc(F)cc3)[nH]n2)CC1)c1c[nH]c2ccccc12,0
CCn1cc(C(=O)N2CCC3(CC2)CN(C2CCC2)CC3CO)cn1 (centres undefined),10µM
O=C(Nc1ccccc1C(=O)N1CCOCC1)c1cccc(Br)c1,0
SMILES,KDM5B inhibitor
c1ccc(CCCN2CC[C@H](c3nnc(-c4ccccc4)o3)C2)cc1,32µM
N#CC(C(=O)CC1CCCCC1)C(=O)Nc1ccccc1Cl (centres undefined),0
c1cc2nnc(C3CCC3)n2nc1N1CCCC1,0
O=C(CSc1ccccc1)N1CCc2c([nH]c3ccccc23)C1c1ccc(F)cc1 (centres undefined),0
COc1ccc2cc(C(C)C(=O)NC3CCCCC3C)ccc2c1 (centres undefined),0
Cc1nc(-c2cccc(Cl)c2)n(Cc2ccc(C#N)cc2)c(=O)c1CCO,0
COCC(=O)N[C@H]1CO[C@H]2[C@@H]1OC[C@@H]2Nc1nccc(-c2cccc(F)c2)n1,35µM
COc1c(C)cccc1C(=O)NCC1CCN(c2cnn(C)c(=O)c2)C1 (centres undefined),0
COc1ccc(NC(=O)c2nc3ccccc3nc2N2CCN(C)CC2)cc1,0
Cc1ccc(C)c(OCC(=O)Nc2ccc(-c3nc4ccccc4o3)cc2)c1,0
Cc1noc(-c2ccn3c(CNC(=O)c4nccc5ccccc45)nnc3c2)n1,32µM
COc1ccccc1N1CCN(C(=O)c2cc(NC(=O)C(C)C)cc3nc(C)ccc23)CC1,0
CCOc1cc(-c2noc(-c3ccccc3)n2)ccc1OCC(=O)NC(C)C,0
CN(CCNC(=O)c1nccnc1N)c1ccccc1,0
Cc1cc(-c2nccc3c(=O)cc(N(C)C)oc23)ccn1,32µM
COCC(=O)N[C@H]1CO[C@H]2[C@@H]1OC[C@H]2O,0
O=C(Cc1cccc(F)c1)N1CCC(Cc2noc(C3CCOCC3)n2)C1 (centres undefined),0
O=C(NC1CC1)c1cc(-c2ccccc2C(F)(F)F)nc2onc(C3CCNC3)c12 (centres undefined),0
CSCc1ccc(C(=O)O)cc1,0
CCOC(=O)C(NC(=O)C1Cc2ccccc2C(=O)O1)C(=O)OCC (centres undefined),0
CCOc1cccc(CN2C[C@@H](COC)[C@H](C(=O)N(C)C)C2)c1,0
CN1C(=O)CCC2(CNC(=O)C3(S(=O)(=O)c4ccc(Cl)cc4)CC3)CCC=C12 (centres undefined),0
CCOC(=O)c1nn(-c2ccc(Cl)cc2)c(C)cc1=O,0
O=C(NCCC(c1ccccc1)c1ccccc1)c1n[nH]c(=O)c2ccccc12,0
O=C(NCCCN1CCCC1)NCc1ccccc1,0
SMILES,KDM5B inhibitor
Cc1csc(CNC(=O)c2ccccn2)n1,0
Cc1ccc(-c2cc3c(=O)n(CCNC(=O)c4ccc5cc[nH]c5c4)ccn3n2)cc1C,35µM
C[C@@H]1CN(C(=O)c2ccc3c(c2)CCC3)C[C@]1(C)O,0
CCN(CC)C(=O)c1cc2c(s1)CCC(C(=O)NC)C2 (centres undefined),0
COc1ncc(-c2cc(C(=O)NCc3cccnc3)c3c(c2)N(C)CCO3)cn1,0
Cc1cccc(N2C(=O)CSC23CCN(C(=O)COc2ccccc2)CC3)c1,0
CCCN(C)c1ccc(/C=N/NC(=S)Nc2cccc(SC)c2)cc1,0
COc1cc(NC(=O)Cn2c(Nc3ccc(F)c(C)c3)nc(C)cc2=O)cc(OC)c1OC,0
COC1CN(c2cccc(F)c2)C12CCN(C(=O)c1cnc(C)cn1)CC2 (centres undefined),0
COc1ccc(/C(C)=N/OC(=O)c2ccc(OC(C)C)cc2)cc1OC,0
CC(Sc1nnc2ccccn12)C(=O)c1ccc(Br)cc1 (centres undefined),0
COc1ccc(C(=O)N2CCCN(c3nnc4ccccn34)CC2)cc1F,25µM
COc1ccc(CNC(=O)c2c[nH]c3ncccc23)cc1OC,0
CCCN1CCc2[nH]cnc2C12CCN(C(=O)c1cnn3ccccc13)CC2,25µM
Cc1cccc(/C=C/C(=O)c2ccc(-c3ccccc3)cc2)c1,0
O=C(NCC1CCCO1)c1cc(-c2ccccc2F)cc2c1OCCN2Cc1cccnc1 (centres undefined),20µM
Cc1noc([C@@H]2CN(C(=O)c3c[nH]c4ccccc34)C[C@H]2CO)n1,0
Cc1cc(C(=O)OCC(=O)c2ccc(OCc3ccccc3)cc2)c2ccccc2n1,0
CC(C)n1c(=O)n(CCCO)c(=O)c2c3c(sc21)COC(C)(C)C3,0
CC(=O)N1CCN(c2cc(-c3noc([C@@H]4CCCN4Cc4ccc(CO)o4)n3)ccn2)CC1,28µM
Cc1cc(C)cc(C(=O)NCCn2ccn3nc(-c4ccc(C)cc4C)cc3c2=O)c1,22.4µM
COc1ccc(CN2CCc3nc(C(=O)NCc4ccncc4)oc3CC2)cc1OC,0
COc1cccc(-c2noc(CC3CCN(C(=O)c4ccccc4)CC3)n2)c1,0
CCNC(=O)Cn1c(CO)cnc1SCc1ccccc1Cl,0
